Test results as given in PubChem BioAssay (NCI).
About 83,000 compounds went through this panel and 20% of them were active in at least one assay; those are over-represented in the sample as a whole.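 Values shown are percent growth following 48 h exposure of cells in 96-well plates to a single concentration of compound; below 10 was considered active.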 Activity calls are given as the source filed them.

How the values were obtained:
Assay in all cases: NCI-60 one-dose screen, 48 h (100 = growth as untreated, 0 = no growth, -100 = all killed)
Conditions in all cases: 10 µM unless noted
HCT-15 colon = tested on: HCT-15 colon
HT29 colon = tested on: HT29 colon
SNB-75 CNS = tested on: SNB-75 CNS
SNB-19 CNS = tested on: SNB-19 CNS
U251 CNS = tested on: U251 CNS
PC-3 prostate = tested on: PC-3 prostate
SK-MEL-5 melanoma = tested on: SK-MEL-5 melanoma
UACC-62 melanoma = tested on: UACC-62 melanoma
LOX IMVI melanoma = tested on: LOX IMVI melanoma
SK-MEL-28 melanoma = tested on: SK-MEL-28 melanoma
SK-MEL-2 melanoma = tested on: SK-MEL-2 melanoma
SN12C renal = tested on: SN12C renal
UO-31 renal = tested on: UO-31 renal
TK-10 renal = tested on: TK-10 renal
ACHN renal = tested on: ACHN renal
CAKI-1 renal = tested on: CAKI-1 renal
A498 renal = tested on: A498 renal
MOLT-4 leukemia = tested on: MOLT-4 leukemia
EKVX NSCLC = tested on: EKVX NSCLC
CCRF-CEM leukemia = tested on: CCRF-CEM leukemia

Measured: growth

Nn1c(N/N=C/c2nc3ccccc3s2)n[nH]c1=S
inactive: HCT-15 colon 122% | HT29 colon 112% | SNB-75 CNS 51.5% | SNB-19 CNS 104% | U251 CNS 113% | PC-3 prostate 97.8% | SK-MEL-5 melanoma 100% | UACC-62 melanoma 92.1% | LOX IMVI melanoma 102% | SK-MEL-28 melanoma 114% | SK-MEL-2 melanoma 107% | SN12C renal 86.3% | UO-31 renal 58% | TK-10 renal 88.3% | ACHN renal 98% | CAKI-1 renal 66.7% | A498 renal 77.5% | MOLT-4 leukemia 115%

N#Cc1c(-c2cccs2)cc(-c2cnccn2)nc1SCC(=O)c1ccc(F)cc1
active: A498 renal 8.83%
inactive: HCT-15 colon 100% | HT29 colon 105% | SNB-75 CNS 58.5% | SNB-19 CNS 97.7% | U251 CNS 104% | PC-3 prostate 87.2% | SK-MEL-5 melanoma 96.4% | UACC-62 melanoma 81.1% | LOX IMVI melanoma 85.4% | SK-MEL-28 melanoma 100% | EKVX NSCLC 58.9% | SN12C renal 80.3% | UO-31 renal 54.7% | TK-10 renal 89.3% | ACHN renal 92.2% | CAKI-1 renal 59.7% | CCRF-CEM leukemia 94.5% | MOLT-4 leukemia 92.7%

O=C(CSc1nnc(-c2ccc(Cl)cc2)n1-c1ccccc1)Nc1ccc(Br)cc1
inactive: HCT-15 colon 67% | HT29 colon 21.3% | SNB-19 CNS 35% | PC-3 prostate 13.5% | SK-MEL-5 melanoma 31.2% | UACC-62 melanoma 20.2% | SK-MEL-28 melanoma 33.4% | SK-MEL-2 melanoma 80.9% | CCRF-CEM leukemia 41% | MOLT-4 leukemia 61.1%
active: SNB-75 CNS -33.7% | U251 CNS -51.8% | LOX IMVI melanoma -54.5% | SN12C renal -42.9% | UO-31 renal -19.4% | TK-10 renal -55.7% | ACHN renal -81.9% | CAKI-1 renal -53.6% | A498 renal -60.8%

CCOP(=O)(OCC)OC[C@]12CCC(C)(C)C=C1[C@H]1CC[C@@H]3[C@@]4(C)CC[C@H](OP(=O)(OCC)OCC)C(C)(C)[C@@H]4CC[C@@]3(C)[C@]1(C)CC2
active: HCT-15 colon -73.3% | HT29 colon -42.4% | SNB-75 CNS -11.5% | SNB-19 CNS -12.4% | U251 CNS -84.9% | PC-3 prostate 0.0741% | SK-MEL-5 melanoma -93.4% | UACC-62 melanoma -29.4% | LOX IMVI melanoma -90.1% | SK-MEL-28 melanoma -31% | EKVX NSCLC -10.3% | SN12C renal -70.6% | UO-31 renal -61% | TK-10 renal -18% | ACHN renal -8.2% | CAKI-1 renal -63% | A498 renal -8.86% | CCRF-CEM leukemia -23.2% | MOLT-4 leukemia -20.4%

COC(=O)C1(C)CCC[C@]2(C)[C@H]3C[C@H]4C(C(C)C)=C[C@]3(CC[C@@H]12)[C@H]1[C@@H]4[C@@H](OC(=O)c2ccco2)CC[C@@H]1OC(=O)c1ccco1 (stereo partly drawn)
inactive: HCT-15 colon 107% | HT29 colon 116% | SNB-75 CNS 97.8% | SNB-19 CNS 98.4% | U251 CNS 100% | PC-3 prostate 87.9% | SK-MEL-5 melanoma 102% | UACC-62 melanoma 92.6% | LOX IMVI melanoma 111% | SK-MEL-28 melanoma 104% | EKVX NSCLC 99.1% | SN12C renal 101% | UO-31 renal 101% | TK-10 renal 105% | ACHN renal 112% | CAKI-1 renal 95.8% | A498 renal 115% | CCRF-CEM leukemia 105% | MOLT-4 leukemia 103%

CCCCCCCn1cc2c(N[C@H](C)c3ccccc3)ncnc2n1
inactive: HCT-15 colon 91.5% | HT29 colon 113% | SNB-75 CNS 92.2% | SNB-19 CNS 94.3% | U251 CNS 102% | PC-3 prostate 92.6% | SK-MEL-5 melanoma 109% | UACC-62 melanoma 80.6% | LOX IMVI melanoma 99.2% | SK-MEL-28 melanoma 108% | EKVX NSCLC 88.2% | SN12C renal 99.2% | UO-31 renal 78.3% | TK-10 renal 126% | ACHN renal 102% | CAKI-1 renal 88.2% | A498 renal 87.6% | CCRF-CEM leukemia 99.6% | MOLT-4 leukemia 102%

Cc1ccc(CSc2nc(-c3ccc(Cl)cc3)c(C#N)c(N3CCNCC3)n2)cc1
inactive: HCT-15 colon 76.2% | HT29 colon 58.4% | SNB-75 CNS 68.5% | SNB-19 CNS 84.7% | U251 CNS 65.4% | PC-3 prostate 63.5% | SK-MEL-5 melanoma 74.2% | UACC-62 melanoma 105% | LOX IMVI melanoma 52.1% | SK-MEL-28 melanoma 102% | SK-MEL-2 melanoma 115% | SN12C renal 77.8% | UO-31 renal 64.2% | TK-10 renal 99.7% | ACHN renal 82.3% | CAKI-1 renal 64.9% | A498 renal 17.6% | CCRF-CEM leukemia 65.6% | MOLT-4 leukemia 55.5%

COc1cccc(/C=C(/C)c2ccc3cccc(OC)c3[o+]2)c1O
inactive: HCT-15 colon 98% | HT29 colon 114% | SNB-75 CNS 92.4% | SNB-19 CNS 95.6% | U251 CNS 108% | PC-3 prostate 87.3% | SK-MEL-5 melanoma 102% | UACC-62 melanoma 80.3% | LOX IMVI melanoma 127% | SK-MEL-28 melanoma 98.9% | SK-MEL-2 melanoma 106% | SN12C renal 97.3% | UO-31 renal 88.8% | TK-10 renal 116% | ACHN renal 95.4% | A498 renal 84% | CCRF-CEM leukemia 104%

C=C(C=O)[C@@H]1CC[C@]2(C)[C@H](C(=O)C=C3[C@H]4C[C@](C)(C(=O)OC)CC[C@]4(C)CC[C@]32C)[C@@]1(C)CCC#N
active: HCT-15 colon -45.3% | HT29 colon -5.25% | U251 CNS 2.98% | SK-MEL-5 melanoma -88% | UACC-62 melanoma -19% | LOX IMVI melanoma -83.2% | SK-MEL-28 melanoma -38.3% | SK-MEL-2 melanoma -22.3% | UO-31 renal -91.5% | ACHN renal -12.5% | CAKI-1 renal 7.53% | MOLT-4 leukemia 0.0515%
inactive: SNB-75 CNS 66.1% | SNB-19 CNS 30.7% | PC-3 prostate 11.2% | SN12C renal 12.8% | TK-10 renal 48.9% | A498 renal 115% | CCRF-CEM leukemia 10.2%

CC1=CC(=O)C2=C(C)CC(OC(=O)CCc3ccccc3)[C@@H]3[C@H](OC(=O)[C@@H]3C)[C@@H]12 (stereo partly drawn)
inactive: HCT-15 colon 81.7% | HT29 colon 78.1% | SNB-75 CNS 95.8% | SNB-19 CNS 93.6% | U251 CNS 102% | PC-3 prostate 76.7% | SK-MEL-5 melanoma 82% | UACC-62 melanoma 72.7% | LOX IMVI melanoma 95.9% | SK-MEL-28 melanoma 100% | SK-MEL-2 melanoma 103% | SN12C renal 95.3% | UO-31 renal 79.1% | TK-10 renal 102% | ACHN renal 101% | CAKI-1 renal 86.1% | A498 renal 82.4% | CCRF-CEM leukemia 88.7% | MOLT-4 leukemia 83.6%

CCc1cccc(NC(=O)CNc2cc(S(=O)(=O)N(C)C)cc(C)c2C)c1
inactive: HCT-15 colon 106% | HT29 colon 104% | SNB-75 CNS 47% | SNB-19 CNS 97.3% | U251 CNS 104% | PC-3 prostate 81.6% | SK-MEL-5 melanoma 82.8% | UACC-62 melanoma 72.5% | LOX IMVI melanoma 89.9% | SK-MEL-28 melanoma 99.5% | EKVX NSCLC 50.7% | SN12C renal 69.4% | UO-31 renal 48.5% | TK-10 renal 65% | ACHN renal 91.3% | CAKI-1 renal 50.5% | A498 renal 35.5% | MOLT-4 leukemia 82.4%

COc1ccc(NC(=O)CSc2nnc(-c3ccc4nc(-c5ccc(OC)c(OC)c5)[nH]c4c3)o2)cc1OC
inactive: HCT-15 colon 108% | HT29 colon 105% | SNB-75 CNS 100% | SNB-19 CNS 113% | U251 CNS 112% | PC-3 prostate 102% | SK-MEL-5 melanoma 88.3% | UACC-62 melanoma 92% | LOX IMVI melanoma 98% | SK-MEL-28 melanoma 97% | SK-MEL-2 melanoma 103% | SN12C renal 100% | UO-31 renal 73.5% | TK-10 renal 117% | ACHN renal 94.2% | CAKI-1 renal 94.7% | CCRF-CEM leukemia 86% | MOLT-4 leukemia 86.6%

COc1ccc(-c2nc3ccc(-c4nnc(SCC(=O)Nc5ccc(C(=O)/C=C/c6ccc(Cl)cc6)cc5)o4)cc3[nH]2)cc1
active: LOX IMVI melanoma -29.9%
inactive: HCT-15 colon 86.1% | HT29 colon 104% | SNB-75 CNS 94.7% | SNB-19 CNS 108% | U251 CNS 94.3% | PC-3 prostate 94.9% | SK-MEL-5 melanoma 98.9% | UACC-62 melanoma 94% | SK-MEL-28 melanoma 101% | EKVX NSCLC 99.7% | SN12C renal 88.3% | UO-31 renal 85.3% | TK-10 renal 120% | ACHN renal 97.7% | CAKI-1 renal 97.2% | A498 renal 84.3% | CCRF-CEM leukemia 96% | MOLT-4 leukemia 88.3%

CN1CCN(Cc2ccc(NC(=O)c3cncc(C#Cc4cnc5ccc(OCC(C)(C)O)nn45)c3)cc2C(F)(F)F)CC1
active: HCT-15 colon -39.2% | HT29 colon -22.7% | SNB-75 CNS -46.1% | SNB-19 CNS -8.47% | U251 CNS -59.3% | PC-3 prostate 2.2% | SK-MEL-5 melanoma -91.8% | UACC-62 melanoma -41.1% | LOX IMVI melanoma -91% | SK-MEL-28 melanoma -38.9% | SK-MEL-2 melanoma -80.4% | SN12C renal 2.45% | UO-31 renal -87.9% | TK-10 renal -18.5% | ACHN renal -33.3% | A498 renal -84.1% | CCRF-CEM leukemia 6.09% | MOLT-4 leukemia 5.42%

NC(N)=Nc1ccc(Oc2cccc(Nc3ccc(Cl)c(C(F)(F)F)c3)c2)cn1
active: HCT-15 colon -63.5% | HT29 colon -39.2% | SNB-19 CNS -77% | U251 CNS -82.2% | PC-3 prostate -89.4% | UACC-62 melanoma -78.3% | LOX IMVI melanoma -83.8% | SK-MEL-28 melanoma -28.6% | SK-MEL-2 melanoma -17.7% | SN12C renal -84.4% | ACHN renal 3.16% | CAKI-1 renal -6.78% | A498 renal -7.17% | CCRF-CEM leukemia -7% | MOLT-4 leukemia -39%
inactive: SNB-75 CNS 20.3% | SK-MEL-5 melanoma 26.7% | UO-31 renal 43.3% | TK-10 renal 23.2%

COc1cc(/C=N/NC(=O)c2cn(C3CC3)c3c(OC)c(N4CC5CCCNC5C4)c(F)cc3c2=O)ccc1O (stereo not drawn)
inactive: HCT-15 colon 32% | SNB-75 CNS 106% | SNB-19 CNS 26.2% | PC-3 prostate 45.1% | SK-MEL-5 melanoma 95.4% | UACC-62 melanoma 91.5% | SK-MEL-28 melanoma 94.4% | SK-MEL-2 melanoma 113% | SN12C renal 23.8% | UO-31 renal 81.1% | TK-10 renal 119% | ACHN renal 35.3% | CAKI-1 renal 82.9% | A498 renal 99.4%
active: HT29 colon -0.257% | U251 CNS -67% | LOX IMVI melanoma -83.5% | CCRF-CEM leukemia 2.53% | MOLT-4 leukemia 2.34%
